We go through 40 compounds from PubChem BioAssay (Tox21).

A number with no mark means an inactive call. Where a call stands in place of a potency, no number is given. The source made the active and inactive calls. Calls come from the whole dose curve; as a rule, active = well fitted curve in the direction sought with a large enough effect in the repeat runs; inconclusive = weak or mixed curves; inactive = flat fitted curve, though single readings scatter.

This assay can be described thus: qHTS assay to test for compound auto fluorescence at 590 nm (red) in HepG2 cell free culture (AID 720684). Conditions: cell-free medium autofluorescence, red 540/590 nm; series mostly up to 91.3 µM; fluorescence, % of Rose Bengal: at the top concentration. An excerpt:
U.S. Tox21 Program National Center for Advancing Translational Sciences [NCATS] NIH Chemical Genomics Center [NCGC] U.S. Environmental Protection Agency [EPA] National Institutes of Environmental Health Sciences [NIEHS] National Toxicology Program [NTP] U.S. Food and Drug Administration [FDA] Tox21 Assay Overview: Compound auto fluorescence often interferes with screening of the compound library against various biological targets and signaling pathways. Some of these compounds may have fluorophoric properties. Such properties may interfere with the assay outputs resulting in false positives and/or negatives. To decrease such complications and ensure the compound activities are relevant in terms of biological response, the Tox21 10K compound library was screened for auto fluorescence. From the fluorophores used as reporter signals in our screening assays, the auto fluorescence equivalencies of compounds against three fluorophores have been evaluated: Triamterene, Fluorescein and Rose Bengal sodium for blue, green and red fluorescence, respectively. The fluorescence intensities were measured using Excitation/Emission wavelengths at 405/460nm, 485/535nm and 540/590nm for blue, green and red labels, respectively. This assay includes the red fluorescence data.
Tox21 Assay Protocol Summary: 5 uL of culture medium (MEM containing 10% FBS) per well was dispensed into black wall/clear bottom 1536-well plates using a Multidrop Combi Dispenser (ThermoFisher Scientific, Waltham, MA). After 23 nL compound or DMSO vehicle was transferred into assay plate by a pintool work station (Kalypsys, San Diego, CA), fluorescence intensities in the assay plates were measured by an Envision (PerkinElmer, Shelton, CT) plate reader using three labels for measuring blue, green and red fluorescence at […] 460, 535 and 590nm respectively.
As for `C1=CC2C3C=CC(C3)C2C1` (stereo not given), the “fluorescence, % of Rose Bengal” value was -0.322%. Turning to `CC(=O)CCC(=O)O`, the Potency result was “inactive”. The same measure, in the same setting: to `C/C=C/C=C/C(=O)O` belongs “inactive”; to `CN(N=O)C(=O)N[C@@H]1[C@@H](O)[C@H](O)[C@@H](CO)O[C@@H]1O`, “inactive”; to `CCOC(N)=O`, “inactive”. As to `Cc1c(C(=O)O)c(O)cc2c1C(=O)c1c(O)c([C@@H]3O[C@H](CO)[C@@H](O)[C@H](O)[C@H]3O)c(O)c(O)c1C2=O`, the Potency entry is “inactive”.

Consider `Cc1ncc([N+](=O)[O-])n1CCO`, for which the Potency entry was “inactive”.

For `CCCCOC(=O)c1ccc(O)cc1`, the Potency entry is “inactive”.

As to `CC(C)C(=O)Nc1ccc([N+](=O)[O-])c(C(F)(F)F)c1`, the Potency entry was “inactive”. Same read-out and setting: to `CCN(CC)C(=O)c1cccc(C)c1` belongs “inactive”; to `OC[C@H]1O[C@H](O[C@]2(CCl)O[C@H](CCl)[C@@H](O)[C@@H]2O)[C@H](O)[C@@H](O)[C@H]1Cl`, “inactive”; to `O=C(O)CC(O)C(=O)O` (stereo not given), “inactive”. Regarding `CCN(Cc1c(F)cccc1Cl)c1c([N+](=O)[O-])cc(C(F)(F)F)cc1[N+](=O)[O-]`, the “fluorescence, % of Rose Bengal” value was 0.0284%. On to `Cc1cc(C)nc(NS(=O)(=O)c2ccc(N)cc2)n1`, for which the Potency entry is “inactive”. The same measure, in the same setting: to `NS(=O)(=O)c1cc2c(cc1Cl)NCNS2(=O)=O` belongs “inactive”. As to `O=C1NS(=O)(=O)c2ccccc21`, the Potency entry is “inactive”. Same read-out and setting: to `Cc1cn([C@H]2C=C[C@@H](CO)O2)c(=O)[nH]c1=O` belongs “inactive”; to `CCCc1cc(=O)[nH]c(=S)[nH]1`, “inactive”. With `Oc1ccccc1`, the Potency entry was “inactive”. Same read-out and setting: to `NC1CCCCC1` belongs “inactive”; to `CC(C)NCC(O)c1ccc(O)c(O)c1` (stereo not given), “inactive”; to `CC1(C)O[C@@H]2C[C@H]3[C@@H]4CCC5=CC(=O)C=C[C@]5(C)[C@@]4(F)[C@@H](O)C[C@]3(C)[C@]2(C(=O)CO)O1`, “inactive”. As for `Nc1ccc([N+](=O)[O-])cc1O`, the “fluorescence, % of Rose Bengal” value is -0.413%. The same measure, in the same setting: to `O=C(Nc1ncc([N+](=O)[O-])s1)c1cccs1` belongs 0.0702% [at 46 µM]; to `Nc1ccc(O)c([N+](=O)[O-])c1`, 0.207%.

For the compound `NC(=O)c1cccnc1`, the Potency entry is “inactive”. The same measure, in the same setting: to `O=C(O)c1ccccc1` belongs “inactive”.

Regarding `COc1cccc(O)c1O`, the “fluorescence, % of Rose Bengal” value is 0.15% [at 95.7 µM]. For `CN(C)CCOC(C)(c1ccccc1)c1ccccn1` (stereo not given), the Potency entry is “inactive”.

Consider `C1CCC(C(CC2CCCCN2)C2CCCCC2)CC1` (stereo not given), for which the “fluorescence, % of Rose Bengal” value was -0.141% [at 46 µM]. For `CCCCNC(=O)NS(=O)(=O)c1ccc(C)cc1`, the Potency entry is “inactive”.

Turning to `CC(=O)CC(c1ccccc1)c1c(O)c2ccccc2oc1=O` (stereo not given), the Potency entry is “inactive”. The same measure, in the same setting: to `CCOc1ccc(NC(C)=O)cc1` belongs “inactive”; to `CN1CCc2cccc3c2[C@H]1Cc1ccc(O)c(O)c1-3`, “inactive”.

With `F[B-](F)(F)F`, the Potency result is “inactive”. Take `COc1ccc2cc(S(=O)(=O)N[C@H](CC(=O)N[C@H](Cc3ccc(CN4[C@H](C)CCC[C@@H]4C)cc3)C(=O)N(C)C(C)C)c3ccc4c(c3)OCO4)ccc2c1`: the “fluorescence, % of Rose Bengal” value was -0.0008%. `NS(=O)(=O)O`: the Potency entry was “inactive”. The same measure, in the same setting: to `NC(CO)(CO)CO` belongs “inactive”; to `CCc1nc(N)nc(N)c1-c1ccc(Cl)cc1`, “inactive”. For `NC(=O)n1c(O)c(C(=O)c2cccs2)c2cc(Cl)ccc21`, the “fluorescence, % of Rose Bengal” value is 0.0149% [at 46 µM].
